# Data: publication PMC7862700, “An all-to-all approach to the identification of sequence-specific readers for epigenetic DNA modifications on cytosine”
# How the values were obtained:
# Assay in all cases: DAPPL (digital affinity profiling via proximity ligation, sequencing); 10 mM Tris-HCl pH 7.5, 50 mM NaCl, 1 mM DTT, 4% glycerol, room temperature, 30 min; GST-TFs on glutathione beads, 16-mer random dsDNA library, 0.1% formaldehyde crosslink after washing; high values mean tight binding
# Settings in all cases: protein: recombinant; tags: N-terminal GST; dsDNA, one strand shown
# FLI1 = target: T1, FLI1 (Homo sapiens, UniProt Q01543 1-452)
# T1 sequence: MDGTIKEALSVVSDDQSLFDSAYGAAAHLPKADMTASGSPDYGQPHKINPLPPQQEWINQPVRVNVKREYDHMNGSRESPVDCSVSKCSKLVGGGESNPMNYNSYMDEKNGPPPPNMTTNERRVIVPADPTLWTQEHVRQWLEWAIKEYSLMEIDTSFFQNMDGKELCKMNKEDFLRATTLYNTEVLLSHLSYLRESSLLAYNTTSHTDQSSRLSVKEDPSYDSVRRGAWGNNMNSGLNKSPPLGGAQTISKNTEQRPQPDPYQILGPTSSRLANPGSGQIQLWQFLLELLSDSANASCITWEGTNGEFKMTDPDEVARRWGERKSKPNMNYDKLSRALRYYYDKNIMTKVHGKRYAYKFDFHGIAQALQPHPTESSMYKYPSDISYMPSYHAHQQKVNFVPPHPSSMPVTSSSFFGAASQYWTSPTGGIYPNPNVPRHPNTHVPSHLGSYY
# Outline: (§1)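 Binding signal is defined as a hexamer's read frequency for one factor over its frequency for the tag-only sample. To obtain reads, GST-fused human transcription factors were expressed in yeast, captured on glutathione beads, barcoded with DNA and pooled with that sample. Pools met 200 nmole of a 16-mer random double-stranded DNA library in Tris/NaCl/DTT/glycerol buffer for 30 min at room temperature before washing, 0.1% formaldehyde crosslinking, proximity ligation (BsaI/T4 ligase, 1 h, 37 °C), PCR and Illumina NextSeq500 sequencing.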
# ELK1 = target: T2, ELK1 (Homo sapiens, UniProt P19419 1-428)
# T2 sequence: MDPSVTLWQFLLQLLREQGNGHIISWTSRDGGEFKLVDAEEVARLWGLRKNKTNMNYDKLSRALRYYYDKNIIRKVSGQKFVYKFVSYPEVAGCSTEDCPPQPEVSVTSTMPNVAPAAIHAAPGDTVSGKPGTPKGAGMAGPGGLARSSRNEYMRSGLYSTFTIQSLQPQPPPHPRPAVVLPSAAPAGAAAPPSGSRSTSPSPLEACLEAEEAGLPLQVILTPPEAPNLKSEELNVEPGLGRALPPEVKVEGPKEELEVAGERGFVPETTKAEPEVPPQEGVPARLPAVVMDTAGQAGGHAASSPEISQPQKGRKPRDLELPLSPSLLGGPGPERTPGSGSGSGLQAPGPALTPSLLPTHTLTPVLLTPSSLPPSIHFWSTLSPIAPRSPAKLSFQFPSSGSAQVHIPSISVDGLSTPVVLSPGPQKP
# Outline: as §1
# GABPA = target: T3, GABPA (Homo sapiens, UniProt Q06546 1-454)
# T3 sequence: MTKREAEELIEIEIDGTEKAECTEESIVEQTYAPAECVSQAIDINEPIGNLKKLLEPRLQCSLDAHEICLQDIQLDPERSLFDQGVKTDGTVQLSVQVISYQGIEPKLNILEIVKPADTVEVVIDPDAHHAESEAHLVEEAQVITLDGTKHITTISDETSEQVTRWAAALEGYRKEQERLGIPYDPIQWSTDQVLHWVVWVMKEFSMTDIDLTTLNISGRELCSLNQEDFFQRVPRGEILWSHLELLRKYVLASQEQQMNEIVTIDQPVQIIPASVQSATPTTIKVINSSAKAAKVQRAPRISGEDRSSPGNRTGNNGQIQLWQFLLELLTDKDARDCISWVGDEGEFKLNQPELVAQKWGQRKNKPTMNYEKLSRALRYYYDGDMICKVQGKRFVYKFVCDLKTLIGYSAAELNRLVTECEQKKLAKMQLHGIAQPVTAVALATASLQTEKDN
# Outline: as §1
# ERG = target: T4, ERG (Homo sapiens, UniProt P11308 1-479)
# T4 sequence: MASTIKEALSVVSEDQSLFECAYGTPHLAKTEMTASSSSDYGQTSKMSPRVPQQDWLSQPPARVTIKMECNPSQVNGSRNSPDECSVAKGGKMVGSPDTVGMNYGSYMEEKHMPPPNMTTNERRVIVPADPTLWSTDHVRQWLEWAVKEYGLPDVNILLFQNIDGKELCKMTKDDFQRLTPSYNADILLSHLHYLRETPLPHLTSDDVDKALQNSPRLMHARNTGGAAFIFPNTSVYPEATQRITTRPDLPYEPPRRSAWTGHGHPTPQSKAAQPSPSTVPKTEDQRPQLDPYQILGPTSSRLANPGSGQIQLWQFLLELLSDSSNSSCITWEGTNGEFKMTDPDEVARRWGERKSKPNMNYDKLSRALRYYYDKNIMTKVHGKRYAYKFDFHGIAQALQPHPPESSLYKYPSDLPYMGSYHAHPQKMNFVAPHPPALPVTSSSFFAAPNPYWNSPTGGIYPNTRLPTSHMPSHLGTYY
# Outline: as §1
# ELF1 = ELF1 (Homo sapiens, UniProt P32519 1-619)
# Chain of ELF1 (P32519 whole entry): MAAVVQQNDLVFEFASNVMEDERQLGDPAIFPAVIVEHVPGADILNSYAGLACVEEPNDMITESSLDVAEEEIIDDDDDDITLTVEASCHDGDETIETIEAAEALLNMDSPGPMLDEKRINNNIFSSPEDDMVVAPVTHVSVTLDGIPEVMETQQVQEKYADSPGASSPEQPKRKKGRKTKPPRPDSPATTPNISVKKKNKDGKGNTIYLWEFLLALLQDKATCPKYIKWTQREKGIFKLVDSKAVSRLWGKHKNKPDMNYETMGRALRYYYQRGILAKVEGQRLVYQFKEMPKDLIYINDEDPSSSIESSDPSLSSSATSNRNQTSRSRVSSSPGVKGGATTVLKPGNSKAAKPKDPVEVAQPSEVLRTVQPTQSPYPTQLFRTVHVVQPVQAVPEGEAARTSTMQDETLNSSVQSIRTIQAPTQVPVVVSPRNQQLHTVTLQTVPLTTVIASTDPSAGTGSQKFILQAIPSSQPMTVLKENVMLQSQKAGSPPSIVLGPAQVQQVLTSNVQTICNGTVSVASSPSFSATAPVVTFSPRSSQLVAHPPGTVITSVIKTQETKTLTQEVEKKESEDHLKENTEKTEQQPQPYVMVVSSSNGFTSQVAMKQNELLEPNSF
# Outline: as §1
# EHF = target: T5, EHF (Homo sapiens, UniProt Q9NZC4 1-300)
# T5 sequence: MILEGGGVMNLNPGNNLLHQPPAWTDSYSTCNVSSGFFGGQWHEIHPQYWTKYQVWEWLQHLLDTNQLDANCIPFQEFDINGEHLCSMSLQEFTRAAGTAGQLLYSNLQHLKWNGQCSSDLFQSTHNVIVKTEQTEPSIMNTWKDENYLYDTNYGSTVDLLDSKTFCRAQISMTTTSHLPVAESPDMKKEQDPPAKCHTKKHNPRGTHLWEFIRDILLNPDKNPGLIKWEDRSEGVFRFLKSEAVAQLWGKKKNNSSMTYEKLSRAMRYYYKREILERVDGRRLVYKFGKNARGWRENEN
# Outline: as §1
# SPI1 = SPI1 (Homo sapiens, UniProt P17947 1-270)
# Outline: as §1
# ELK3 = target: T6, ELK3 (Homo sapiens, UniProt P41970 1-407)
# T6 sequence: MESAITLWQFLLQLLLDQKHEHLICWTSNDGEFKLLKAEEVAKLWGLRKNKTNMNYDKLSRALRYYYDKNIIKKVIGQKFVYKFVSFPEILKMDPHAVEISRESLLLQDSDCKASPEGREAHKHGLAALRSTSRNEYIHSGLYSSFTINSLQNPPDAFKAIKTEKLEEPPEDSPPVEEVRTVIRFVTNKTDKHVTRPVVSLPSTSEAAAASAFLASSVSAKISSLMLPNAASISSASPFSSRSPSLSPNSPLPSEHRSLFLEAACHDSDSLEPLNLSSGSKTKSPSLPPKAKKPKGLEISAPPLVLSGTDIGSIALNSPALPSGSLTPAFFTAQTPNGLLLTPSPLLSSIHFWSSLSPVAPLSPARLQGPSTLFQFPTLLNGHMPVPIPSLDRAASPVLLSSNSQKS
# Outline: as §1
# FEV = target: T7, FEV (Homo sapiens, UniProt Q99581 1-238)
# T7 sequence: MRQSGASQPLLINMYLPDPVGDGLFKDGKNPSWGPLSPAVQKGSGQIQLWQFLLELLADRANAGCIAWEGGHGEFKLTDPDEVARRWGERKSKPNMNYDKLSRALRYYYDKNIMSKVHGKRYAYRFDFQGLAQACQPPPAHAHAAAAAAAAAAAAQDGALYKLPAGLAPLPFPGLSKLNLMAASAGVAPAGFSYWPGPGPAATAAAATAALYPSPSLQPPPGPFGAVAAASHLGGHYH
# Outline: as §1
# ETV5 = ETV5 (Homo sapiens, UniProt P41161 1-510)
# Chain of ETV5 (P41161 whole entry): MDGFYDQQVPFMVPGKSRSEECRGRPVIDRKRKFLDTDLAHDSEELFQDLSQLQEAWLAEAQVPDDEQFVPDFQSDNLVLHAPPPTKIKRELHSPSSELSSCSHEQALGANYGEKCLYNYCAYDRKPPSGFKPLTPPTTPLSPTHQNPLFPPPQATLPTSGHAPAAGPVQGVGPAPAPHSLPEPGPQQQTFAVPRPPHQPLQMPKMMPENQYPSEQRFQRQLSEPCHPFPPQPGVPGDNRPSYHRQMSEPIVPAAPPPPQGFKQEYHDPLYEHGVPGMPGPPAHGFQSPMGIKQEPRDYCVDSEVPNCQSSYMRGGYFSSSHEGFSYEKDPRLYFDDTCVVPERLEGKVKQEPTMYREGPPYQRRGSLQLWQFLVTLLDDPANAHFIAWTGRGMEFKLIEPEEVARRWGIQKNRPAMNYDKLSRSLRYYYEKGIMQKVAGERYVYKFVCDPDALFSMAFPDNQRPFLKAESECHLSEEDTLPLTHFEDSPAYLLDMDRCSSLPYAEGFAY
# Outline: as §1
# SPIC = target: T8, SPIC (Homo sapiens, UniProt Q8N5J4 1-248)
# T8 sequence: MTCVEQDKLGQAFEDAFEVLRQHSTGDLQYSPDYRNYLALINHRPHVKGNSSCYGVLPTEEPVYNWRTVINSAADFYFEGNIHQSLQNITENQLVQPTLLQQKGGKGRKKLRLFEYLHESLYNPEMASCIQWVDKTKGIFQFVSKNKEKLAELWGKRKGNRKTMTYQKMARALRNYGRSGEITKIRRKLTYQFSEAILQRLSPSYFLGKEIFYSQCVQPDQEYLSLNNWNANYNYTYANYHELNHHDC
# Outline: as §1
# ELF4 = ELF4 (Homo sapiens, UniProt Q99607 1-663)
# Chain of ELF4 (Q99607 whole entry): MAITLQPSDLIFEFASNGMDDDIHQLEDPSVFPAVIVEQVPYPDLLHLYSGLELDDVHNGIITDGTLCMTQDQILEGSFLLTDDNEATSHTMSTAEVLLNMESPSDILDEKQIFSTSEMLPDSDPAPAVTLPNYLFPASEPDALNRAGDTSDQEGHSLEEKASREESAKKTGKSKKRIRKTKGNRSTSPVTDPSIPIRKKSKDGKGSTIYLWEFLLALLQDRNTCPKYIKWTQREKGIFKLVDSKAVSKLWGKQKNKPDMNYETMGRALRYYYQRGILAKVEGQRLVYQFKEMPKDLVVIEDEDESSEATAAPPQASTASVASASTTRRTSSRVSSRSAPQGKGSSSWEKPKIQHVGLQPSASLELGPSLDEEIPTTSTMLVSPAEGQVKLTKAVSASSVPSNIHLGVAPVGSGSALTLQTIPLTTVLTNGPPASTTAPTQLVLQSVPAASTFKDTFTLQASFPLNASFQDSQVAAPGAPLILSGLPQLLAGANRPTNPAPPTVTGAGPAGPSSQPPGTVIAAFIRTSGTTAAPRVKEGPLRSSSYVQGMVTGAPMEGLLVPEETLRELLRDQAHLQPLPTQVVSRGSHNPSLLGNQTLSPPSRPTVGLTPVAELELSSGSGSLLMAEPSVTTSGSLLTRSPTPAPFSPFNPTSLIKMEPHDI
# Outline: as §1
# ETV1 = ETV1 (Homo sapiens, UniProt P50549 1-477)
# Chain of ETV1 (P50549 whole entry): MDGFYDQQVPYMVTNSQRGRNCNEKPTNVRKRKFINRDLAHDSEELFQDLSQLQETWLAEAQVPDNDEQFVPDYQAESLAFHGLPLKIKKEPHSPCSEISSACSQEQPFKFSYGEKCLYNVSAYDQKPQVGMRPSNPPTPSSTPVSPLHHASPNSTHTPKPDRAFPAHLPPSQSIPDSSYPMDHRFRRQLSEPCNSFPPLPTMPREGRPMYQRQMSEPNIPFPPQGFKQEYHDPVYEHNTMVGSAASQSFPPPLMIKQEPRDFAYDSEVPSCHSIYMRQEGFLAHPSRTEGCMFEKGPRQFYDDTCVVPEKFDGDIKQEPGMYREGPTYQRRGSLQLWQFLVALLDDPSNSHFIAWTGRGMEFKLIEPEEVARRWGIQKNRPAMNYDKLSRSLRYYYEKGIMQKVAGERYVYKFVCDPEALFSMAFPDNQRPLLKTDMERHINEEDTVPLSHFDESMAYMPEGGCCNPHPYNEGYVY
# Outline: as §1
# ERF = target: T9, ERF (Homo sapiens, UniProt P50548 1-548)
# T9 sequence: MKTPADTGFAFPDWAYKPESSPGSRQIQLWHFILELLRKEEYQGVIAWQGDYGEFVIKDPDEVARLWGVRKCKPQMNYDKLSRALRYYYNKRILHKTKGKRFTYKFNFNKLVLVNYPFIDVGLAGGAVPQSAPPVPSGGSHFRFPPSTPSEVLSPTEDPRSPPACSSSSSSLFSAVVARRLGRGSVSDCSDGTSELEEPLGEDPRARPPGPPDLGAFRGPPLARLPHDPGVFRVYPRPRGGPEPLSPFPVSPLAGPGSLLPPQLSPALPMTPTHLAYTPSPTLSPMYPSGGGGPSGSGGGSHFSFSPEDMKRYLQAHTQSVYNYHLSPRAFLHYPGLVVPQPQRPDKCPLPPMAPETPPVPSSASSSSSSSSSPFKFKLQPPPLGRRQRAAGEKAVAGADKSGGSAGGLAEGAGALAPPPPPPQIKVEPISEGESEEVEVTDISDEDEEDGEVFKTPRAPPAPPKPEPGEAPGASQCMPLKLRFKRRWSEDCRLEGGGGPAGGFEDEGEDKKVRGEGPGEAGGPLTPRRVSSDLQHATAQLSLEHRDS
# Outline: as §1
# ETV3L = target: T10, ETV3L (Homo sapiens, UniProt Q6ZN32 1-361)
# T10 sequence: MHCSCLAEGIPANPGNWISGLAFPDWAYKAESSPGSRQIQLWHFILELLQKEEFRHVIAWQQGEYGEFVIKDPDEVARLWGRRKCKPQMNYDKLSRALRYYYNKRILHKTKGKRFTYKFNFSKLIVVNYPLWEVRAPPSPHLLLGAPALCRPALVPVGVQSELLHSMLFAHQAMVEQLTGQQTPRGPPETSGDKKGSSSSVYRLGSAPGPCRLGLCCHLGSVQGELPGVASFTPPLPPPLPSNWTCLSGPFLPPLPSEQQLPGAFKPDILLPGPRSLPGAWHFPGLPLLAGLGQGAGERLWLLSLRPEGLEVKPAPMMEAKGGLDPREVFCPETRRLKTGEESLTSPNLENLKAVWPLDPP
# Outline: as §1
# ETS2 = target: T11, ETS2 (Homo sapiens, UniProt P15036 1-469)
# T11 sequence: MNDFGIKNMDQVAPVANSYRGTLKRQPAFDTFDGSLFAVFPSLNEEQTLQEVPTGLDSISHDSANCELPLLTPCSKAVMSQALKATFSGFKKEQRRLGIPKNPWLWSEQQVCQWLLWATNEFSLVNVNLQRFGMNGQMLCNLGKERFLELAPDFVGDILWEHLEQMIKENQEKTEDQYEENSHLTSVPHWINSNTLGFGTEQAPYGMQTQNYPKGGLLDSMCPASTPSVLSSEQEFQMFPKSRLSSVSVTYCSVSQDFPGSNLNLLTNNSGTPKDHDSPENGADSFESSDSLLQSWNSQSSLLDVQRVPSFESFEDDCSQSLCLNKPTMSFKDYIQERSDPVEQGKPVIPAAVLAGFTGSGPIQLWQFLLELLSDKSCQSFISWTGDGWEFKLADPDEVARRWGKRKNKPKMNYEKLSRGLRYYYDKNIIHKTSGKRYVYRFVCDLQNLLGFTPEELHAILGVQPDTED
# Outline: as §1
# ETV3 = target: T12, ETV3 (Homo sapiens, UniProt P41162-2 1-143)
# T12 sequence: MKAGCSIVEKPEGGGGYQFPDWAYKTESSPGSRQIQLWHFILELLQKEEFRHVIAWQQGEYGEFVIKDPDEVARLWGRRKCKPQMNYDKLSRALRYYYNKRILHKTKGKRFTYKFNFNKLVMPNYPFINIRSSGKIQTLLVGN
# Outline: as §1
# ETV6 = ETV6 (Homo sapiens, UniProt P41212 1-452)
# Chain of ETV6 (P41212 whole entry): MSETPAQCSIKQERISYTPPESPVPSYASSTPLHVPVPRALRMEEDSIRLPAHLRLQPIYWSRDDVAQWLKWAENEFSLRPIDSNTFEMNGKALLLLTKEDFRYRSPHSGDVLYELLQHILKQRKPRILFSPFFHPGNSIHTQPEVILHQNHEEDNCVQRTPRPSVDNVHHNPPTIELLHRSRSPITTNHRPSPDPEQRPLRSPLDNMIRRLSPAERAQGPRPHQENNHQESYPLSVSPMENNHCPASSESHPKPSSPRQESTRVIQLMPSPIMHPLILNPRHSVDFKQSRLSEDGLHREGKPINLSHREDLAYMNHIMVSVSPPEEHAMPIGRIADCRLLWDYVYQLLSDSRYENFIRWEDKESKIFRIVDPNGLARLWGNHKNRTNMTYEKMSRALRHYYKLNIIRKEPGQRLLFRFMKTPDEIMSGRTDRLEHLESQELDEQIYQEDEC
# Outline: as §1
sequence,measurement,setting,value
GCCGCC,binding signal,FLI1,"1.21 fold enrichment (6-mer frequency, TF over GST control)"
same,binding signal,ELK1,"1.1 fold enrichment (6-mer frequency, TF over GST control)"
same,binding signal,GABPA,"1.16 fold enrichment (6-mer frequency, TF over GST control)"
same,binding signal,ERG,"1.02 fold enrichment (6-mer frequency, TF over GST control)"
same,binding signal,ELF1,"1 fold enrichment (6-mer frequency, TF over GST control)"
same,binding signal,EHF,"1.05 fold enrichment (6-mer frequency, TF over GST control)"
same,binding signal,SPI1,"1.13 fold enrichment (6-mer frequency, TF over GST control)"
same,binding signal,ELK3,"1.15 fold enrichment (6-mer frequency, TF over GST control)"
same,binding signal,FEV,"1.05 fold enrichment (6-mer frequency, TF over GST control)"
same,binding signal,ETV5,"1.04 fold enrichment (6-mer frequency, TF over GST control)"
same,binding signal,SPIC,"1.03 fold enrichment (6-mer frequency, TF over GST control)"
same,binding signal,ELF4,"1.08 fold enrichment (6-mer frequency, TF over GST control)"
same,binding signal,ETV1,"1.12 fold enrichment (6-mer frequency, TF over GST control)"
same,binding signal,ERF,"1.03 fold enrichment (6-mer frequency, TF over GST control)"
same,binding signal,ETV3L,"1 fold enrichment (6-mer frequency, TF over GST control)"
same,binding signal,ETS2,"1.01 fold enrichment (6-mer frequency, TF over GST control)"
same,binding signal,ETV3,"1.11 fold enrichment (6-mer frequency, TF over GST control)"
same,binding signal,ETV6,"1.02 fold enrichment (6-mer frequency, TF over GST control)"
